Screening results (PubChem BioAssay)
The entries come from a sample that favours hits as a whole.
MBNL1-CUG inh: inhibitors of human MBNL1 binding to CUG repeat RNA | TR-FRET MBNL1-His/biotin-(CUG)12 binding, 665/545 ratio | AID 2675 | Potency, µM (top dose mostly 57.5 µM), without a hit: at the highest dose activity change, negative = inhibition, usual class: inhibitors | 0.036% of 280,000 active; active = well fitted inhibition curve with a large enough effect in the signal ratio, with a control signal flat, not every such curve was filed as active; inconclusive = small, poorly fitted or top-dose-only effect, or effect the other way, or a change in a side signal; inactive = no such curve, though single readings can be large or run the other way; the % refers to the signal ratio; note: % is set by controls: 0 for no effect and ±100 for the full control effect
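MBNL1-His + Biotin-(CUG)12, cpd titration 92 nM–58 uM; Tb anti-His Ab 0.055 ng/ul, SA-XL665 5 nM (final); 60 min RT; ratiometric 665/545 nm, Ex 340 nm; normalized to buffer and full-complex controls.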
IMPase Li cell: membrane-permeable IMPase blocker, potentiated with lithium. 0.35% of 210,000 active. CHO-M1 cells, IP1 TR-FRET (IP-One), carbachol + lithium. Potency, µM (titrated, usually from 59.4 µM), inactives show at the top dose activity, negative = IMPase inhibition, actives largely listed as inhibitors;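 note: IP1 builds up when IMPase is blocked and the TR-FRET signal falls; plate controls were basal vehicle for no effect and high inhibitor control for full effect; nearly all actives have a fitted effect of over 50% in size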
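CHO cells stably expressing M1 receptor (2000/well, cultured 16–30 h) treated 30 min at 37C with compound plus low lithium. Cytosolic IP1 by TR-FRET (665/620 ratio and 620 channel) after 10 min lysis; AC50 by Hill fit.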
RGS12 GoLoco inh: blocks human Gai1 binding to RGS12 GoLoco peptide, red readout; 0.44% of 230,000 active; Gai1:RGS12 GoLoco peptide FP, rhodamine, 10 min; Potency, µM (highest dose often 61.6 µM), without a hit: top-dose activity, negative = inhibition, most hits filed as inhibitors; P63096; AID 880; active = well fitted inhibition curve with a large enough effect, not every such curve was filed as active; inactive = no such curve, though single readings can be large or run the other way; note: % is set by controls: 0 for no effect and ±100 for the full control effect; nearly all actives have a fitted effect of over 30% in size
NPSR antagonist: blocks cAMP signaling of the human neuropeptide S receptor; Potency, µM (highest dose often 38.3 µM), inactives show top-dose activity change, negative = inhibition, most hits filed as inhibitors; 1% of 220,000 active; CHO-NPSR cells, cAMP TR-FRET, antagonist mode; note: % is set by controls: 0 for no effect and ±100 for the full control effect; nearly all actives have a fitted effect of over 50% in size
Target sequence (Q6W5P4 whole entry, looked up): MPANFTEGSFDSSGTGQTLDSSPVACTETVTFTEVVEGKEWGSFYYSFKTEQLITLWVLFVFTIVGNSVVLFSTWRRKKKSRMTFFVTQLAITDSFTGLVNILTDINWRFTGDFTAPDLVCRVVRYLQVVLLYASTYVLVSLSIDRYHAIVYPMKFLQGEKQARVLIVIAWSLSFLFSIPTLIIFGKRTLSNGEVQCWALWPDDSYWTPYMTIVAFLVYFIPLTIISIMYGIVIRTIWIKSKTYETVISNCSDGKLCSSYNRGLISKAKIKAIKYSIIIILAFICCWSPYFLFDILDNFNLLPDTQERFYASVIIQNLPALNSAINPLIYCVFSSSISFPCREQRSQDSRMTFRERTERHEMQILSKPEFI
Tb PFK inh-1: blocks T. brucei phosphofructokinase. AID 485367. O15648. Potency, µM (highest dose often 57.5 µM), without a hit: top-dose activity, negative = inhibition, usual class: inhibitors. 0.17% of 330,000 active. T. brucei PFK, ADP-Glo luminescence;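 note: 0% = uninhibited 1x PFK enzyme wells and -100% = no-enzyme wells; nearly all actives have a fitted effect of over 60% in size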
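In TEA buffer at pH 8.0 with 5 mM MgCl2, enzyme (1.25 nM) converted F6P (0.5 mM) and ATP (0.1 mM) for 45 min at room temperature. ADP product was read by luciferase luminescence.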
Tb PFK KinaseGlo: orthogonal confirmation of T. brucei phosphofructokinase inhibitors; Potency, µM (top dose mostly 57.5 µM), inactives show at the top dose inhibition; Tb PFK enzyme, ATP depletion, Kinase-Glo Plus luminescence; shares compounds with Tb PFK inh-1; 47% of 1,100 active; calls by dose curve; note: nearly all actives have a fitted effect of over 60% in size
Tb PFK inh-2: validation of T. brucei phosphofructokinase inhibitors; shares compounds with Tb PFK inh-1; purified T. brucei PFK, ADP-Glo luminescence, 45 min; Potency, µM (series often up to 57.5 µM), inactives show at the top dose activity change, negative = inhibition, most hits filed as inhibitors; 41% of 1,100 active; AID 504637;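 note: plate controls were full PFK enzyme control for no effect and no enzyme control for full effect; nearly all actives have a fitted effect of over 60% in size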
An asterisk follows results filed as active; ? = inconclusive; . = not tested or not shown; ! = a repeat was not active; [ ] = dose if it differs, or a comment. Unless noted, calls come from the whole dose curve; as a rule, active = well fitted curve in the direction sought with a large enough effect; inconclusive = small, poorly fitted or top-dose-only effect, or another doubt; inactive = no such curve, though single readings can be large; an effect the other way counts as inactive or inconclusive. Potency is the fitted concentration of half-maximal effect.

SMILES	MBNL1-CUG inh	IMPase Li cell	RGS12 GoLoco inh	NPSR antagonist	Tb PFK inh-1	Tb PFK KinaseGlo	Tb PFK inh-2
O=S(=O)(Nc1cc(S(=O)(=O)N2CCOCC2)ccc1O)c1ccc2c(c1)OCCCO2	.	.	.	.	?	12µM*	15µM*
COc1cc(C(=S)N2CCN(c3ccccc3Cl)CC2)cc(O)c1O	-5%	31%	93%	-7%	?	?	?
CC(C)[N+](C)(CCC(C(N)=O)(c1ccccc1)c1ccccc1)C(C)C	2%	31%	5µM*!	5%	?	.	.
Cc1cc(SCc2ccc(Cl)c(Cl)c2)nc(=O)[nH]1	0%	.	.	.	?	12µM*	24µM*
O=C(Cc1ccccc1)OCC(=O)c1ccccc1	-1%	.	.	.	1%	.	.
O=C(NCCN1CCOCC1)c1ccc(Cl)nc1	3%	.	8%	10%	-5%	.	.
Nc1ccccc1C(=O)OCC(=O)Nc1ccc(Br)cc1F	-15%	-8%[38.3 µM]	-13%	-12%[46.1 µM]	2%	.	.
ClC(Cl)=C(Cl)Cl	.	-4%	14%	.	.	.	.
N[C@H](Cc1c[nH]c2ccccc12)P(=O)(O)O	.	-6%	8%[14.2 µM]	.	.	.	.
N#Cc1cccc(NC(=O)N2CC[C@@]3(CCCN(C(=O)Oc4ccccc4)C3)C2)c1	.	27%	2%	.	.	.	.
O=P(O)(O)CCP(=O)(O)O	.	-7%	6%[14.2 µM]	.	.	.	.
COc1cc(C2c3cc4c(cc3C(O)C3COC(=O)C23)OCO4)cc(OC)c1O (centres undefined)	.	7%	-5%	.	.	.	.
N#CCCCC[N+]12CN3CN(CN(C3)C1)C2	.	16%	7%[14.2 µM]	.	.	.	.
COc1ccc(-c2cc(=NCCC(=O)O)c3cc(C)ccc3o2)cc1	?	-22%	14%	-6%	?	-30%	?
O=C1N=NC2=C1c1c3ccccc3c(O)n1CC2	?	.	-5%	35%	14%	.	.
NCCc1ccc(O)c(O)c1	-17%	-4%	-10%	-8%[46.1 µM]	?	?	-20%
O=C(NNC(=O)c1cc2cc3ccccc3nc2s1)c1ccc(F)cc1	?	-12%[38.3 µM]	51%	-20%[46.1 µM]	?	?	?
COc1ccc(N2C(=O)/C(=C/c3ccc(N(C)C)o3)C(=O)NC2=S)cc1	?	.	.	.	-2%	.	.
COc1ccc(CNC(=O)/C=C\c2ccc3[nH]cc(CCN(C)C)c3c2)cc1	.	24%	1%	.	.	.	.
C=C[C@]12CN(C)[C@H]3C1[C@@]1(C(=O)Nc4ccccc41)[C@H]1C[C@H]2[C@H]3CO1	.	5%	12%[21.6 µM]	.	.	.	.
CCc1ccccc1NC(=O)CSc1nnc([C@@H](N)Cc2c[nH]c3ccccc23)o1	-1%	-5%[38.3 µM]	9%	-8%[46.1 µM]	-9%	.	.
N#Cc1ccc2ccn(CC(=O)NCc3ccccc3)c2c1	-3%	22%[38.3 µM]	30%	1%[46.1 µM]	?	?	21µM*
CC(=O)Nc1ccc([As](=O)(O)c2ccc([N+](=O)[O-])cc2)cc1	?	.	1%	0%	-2%	.	.
COc1ccc(OC)c(-c2c3cc(O)c(=O)cc-3oc3cc(O)c(O)cc23)c1	.	26%	10µM*	-26%	9.5µM*	?	3.8µM*
O=C(NCc1cccc(Cl)c1)c1ccc(N2CC3CC(C2)c2cccc(=O)n2C3)c(NC(=O)c2cccnc2)c1 (centres undefined)	-1%	.	.	.	?	?	?
COc1ccc2c(c1O)-c1cc(O)cc3c1[C@@H](C2)N(C)CC3	.	-11%	-4%	.	.	.	.
